Compounds with a hit are over-represented: about 32% of the library has one in this group of screens.
CYP2C9 activ: increases human cytochrome P450 2C9 activity | P11712 | recombinant CYP2C9, luciferin-H conversion, luminescence; hits give high values; factor 1 = untreated enzyme, 0 = blocked | activation factor at 5 µM | actives 1.4% (n = 96,000) | AID 1024;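 active = activation factor of 2 or more for CYP2C9 at a 5 µM dose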
Target sequence (P11712 whole entry, looked up): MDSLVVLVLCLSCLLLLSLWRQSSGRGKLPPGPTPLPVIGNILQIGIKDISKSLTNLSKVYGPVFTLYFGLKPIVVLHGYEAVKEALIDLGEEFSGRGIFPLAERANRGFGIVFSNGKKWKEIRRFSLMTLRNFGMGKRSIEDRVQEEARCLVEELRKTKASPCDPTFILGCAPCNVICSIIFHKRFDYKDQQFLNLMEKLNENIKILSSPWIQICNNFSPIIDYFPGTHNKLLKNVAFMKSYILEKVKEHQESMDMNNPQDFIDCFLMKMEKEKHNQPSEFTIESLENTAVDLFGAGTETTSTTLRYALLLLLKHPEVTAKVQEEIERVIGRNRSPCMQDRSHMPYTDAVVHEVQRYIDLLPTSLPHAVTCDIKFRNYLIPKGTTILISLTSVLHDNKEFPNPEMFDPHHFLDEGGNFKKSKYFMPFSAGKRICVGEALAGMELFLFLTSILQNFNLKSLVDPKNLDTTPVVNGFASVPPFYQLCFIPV
CYP2C19 activ: activators of human cytochrome P450 2C19. P33261. recombinant CYP2C19, luciferin-H EGE luminescence; hits give high values; 0 = fully inhibited enzyme, 1 = untreated enzyme. activation factor at 5 µM. 96,000 tested, under 10 active. AID 1025;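 active = activation factor of at least 2 at 5 µM in the primary screen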
CYP2C9 inhib: blocks human cytochrome P450 2C9. P11712. CYP2C9 Supersomes, luciferin-H conversion, luminescence. inhibition, % at 5 µM. actives 20% (n = 96,000). AID 777;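 active = blocking of liver enzyme CYP2C9 beyond about 50% at 5 µM, limit read from the data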
PostGolgi yeast: growth inhibition of a yeast mutant, post-Golgi transport screen. post-Golgi transport phenotypic cell assay. actives 0.9% (n = 98,000). inhibition, % at 10 µM;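 also: yeast cells grown in 1536-well plates; yeast grown about 18 h at 30C before absorbance read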
CYP2C19 inhib: inhibitors of human CYP2C19; P33261; actives 21% (n = 96,000); CYP2C19 Supersomes, luciferin-H EGE luminescence, 30 min; inhibition, % at 5 µM; AID 778;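 active = CYP2C19 inhibition above a set limit at 5 µM in the primary screen, cut at about 50% in these data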
PostGolgi ctrl: inhibits growth of the yeast control strain. efflux-deficient yeast background strain, growth absorbance A615, 16 h. inhibition, % at 10 µM. actives 5% (n = 98,000)
Of the large screens only hits and unclear results are named; the others gave an inactive call. Rule as the data show it, unless noted: active = inhibition above about 30%; inactive = the rest.

Cc1ccc(-c2nc3sc4c(N)ncnc4c3c3c2CCCC3)cc1	none
COc1ccccc1/C=C/C=N/N1CCN(Cc2ccc(Cl)cc2)CC1	CYP2C19 inhib 52
O=C1c2ccccc2C(=O)N1CC1c2ccccc2CCN1S(=O)(=O)c1cnc[nH]1 (centres undefined)	CYP2C9 inhib 97, CYP2C19 inhib 78
Nc1nc2ccccc2n1/N=C/c1ccc(-c2ccccc2)o1	none
CCOc1ccc(N(CC(=O)Nc2ccc3c(c2)OCCO3)S(=O)(=O)c2c(C)noc2C)cc1	none
CCOc1ccccc1N(CC(=O)NC1CCCC1)C(=O)CCCC(=O)Nc1ccccn1	none
COc1ccc2nc(NC(=O)CSc3nnnn3C3CCCCC3)sc2c1	PostGolgi ctrl 44.6
COC(=O)Oc1ccc(/C=N/NC(=O)CN(c2ccccc2Cl)S(C)(=O)=O)cc1OC	CYP2C9 inhib 63
CCCC(c1nnnn1CCc1ccccc1)N1CCN(C2CCCC2)CC1 (centres undefined)	none
O=S(=O)(NC1=NCCC1)c1ccc(F)cc1	none
CCOC(=O)C1=CSC2=NS(=O)(=O)CCN12	none
CS(=O)(=O)N1CCc2cc(-c3csc(NC(=O)C(c4ccccc4)c4ccccc4)n3)ccc21	CYP2C9 inhib 58
COC(=O)C1CCN(C(=O)COc2ccc(Cl)cc2)CC1	CYP2C19 inhib 85.7
C=C(C)n1c(=O)[nH]c2ccccc21	none
O=C(NCCc1c[nH]c2ccccc12)c1cccnc1	none
CCOc1cc(C(=O)NCc2nnc(SCC(=O)OC)n2C)cc(OCC)c1OCC	none
O=C(Nc1nn(Cc2ccc(Cl)cc2)cc1Br)c1ccc(COc2ccccc2Cl)o1	CYP2C9 inhib 86, CYP2C19 inhib 81
O=C(NCc1ccccn1)C1CCC(=O)N1C1CCCCC1 (centres undefined)	none
O=C(c1ccc(Cl)cc1)N1CCCC(c2ccccc2)=N1	PostGolgi ctrl 36.0
O=C(CN1CCSCC1)c1c[nH]c2ccccc12	CYP2C19 inhib 63.8
Cn1c(=O)c2c(nc(CN3CCC(C(N)=O)CC3)n2Cc2ccccc2Cl)n(C)c1=O	none (no result: PostGolgi yeast, PostGolgi ctrl)
O=c1[nH]c(C2CCCN(S(=O)(=O)c3ccccc3)C2)nc2c1nnn2Cc1ccccc1F (centres undefined)	none (no result: CYP2C9 activ, CYP2C19 activ, CYP2C9 inhib, CYP2C19 inhib)
C=CCNC(=O)CCNS(=O)(=O)c1ccc(Br)cc1	none
COc1cc(CCC(=O)OCC(=O)Nc2ncc(Cl)cc2Cl)cc(OC)c1OC	none
CCOc1ccc2nc(Cl)c(/C=C/C(=O)c3ccco3)cc2c1	CYP2C9 inhib 53
Cn1c(=O)c2c(nc(SCC(=O)O)n2Cc2cc3c(cc2Cl)OCO3)n(C)c1=O	none
Clc1ccc(CNC2CCCC2)c(Cl)c1	CYP2C19 inhib 76.6
CCOc1cc(C2CC(=O)NC(SCC)=C2C#N)ccc1O (centres undefined)	none
CCOc1ccc(C2C(C(=O)c3cccs3)=C(O)C(=O)N2CCCn2ccnc2)cc1 (centres undefined)	CYP2C9 inhib 73 (no result: PostGolgi yeast, PostGolgi ctrl)
CCCc1nc(SCc2ccc(Cl)cc2Cl)n[nH]1	CYP2C19 inhib 84
CC(C)(C)NC(=O)CSc1nnc(-c2ccccn2)n1-c1ccccc1	CYP2C19 inhib 53 (no result: PostGolgi ctrl)
O=C(CN(C(=O)CSc1nnc(COc2ccccc2)o1)c1ccc(F)cc1)NC1CCCC1	none
CCOC(=O)c1c(CN2CCOCC2)n(-c2ccccc2)c2cc(Br)c(O)cc12	CYP2C9 inhib 64.5, CYP2C19 inhib 56.8, PostGolgi ctrl 40.6
O=C(Nc1ccccc1)c1ccccc1OCC(O)CN1C(=O)c2ccccc2S1(=O)=O (centres undefined)	CYP2C9 inhib 76, CYP2C19 inhib 63
CCOc1ccccc1NC(=O)C(CC(C)C)NC(=O)C1CCCCC1 (centres undefined)	none
Cc1cc(C)c2cc(CN(Cc3ccc4c(c3)OCO4)Cc3nnnn3Cc3ccco3)c(=O)[nH]c2c1	CYP2C9 inhib 80, CYP2C19 inhib 67
CCCCC(=O)NCCc1ccc(S(N)(=O)=O)cc1	none
COc1ccc(CCNc2nc(N3CCCCC3)nc(N3CCCCC3)n2)cc1OC	CYP2C9 inhib 72, CYP2C19 inhib 82, PostGolgi ctrl 32
Cc1nn(CC(=O)Nc2ccc3c(c2)nc(CN2CCCC2)n3C)c(=O)c2ccccc12	none
CCOC(=O)N1CCC(NC2CCCCCCC2)CC1	CYP2C19 inhib 58
CC(C)COC(=O)NCCCOC(=O)Nc1ccccc1	none
CCOC(=O)C1CCN(C(=O)Cn2cc3c(n2)CCC(C)C3)CC1 (centres undefined)	none
Cc1ccc(-c2nnn(CC(=O)N(CC(=O)NCC3CCCO3)c3ccccc3)n2)o1 (centres undefined)	none
Cc1ccc(CC(=O)N2CCN(c3ccccn3)CC2)cc1	CYP2C9 inhib 86.7, CYP2C19 inhib 98.5
Clc1ccc(-c2nn3c(-c4ccncc4)nnc3s2)c(Cl)c1	CYP2C19 inhib 84 (no result: PostGolgi yeast, PostGolgi ctrl)
CC(=O)c1ccc(N2CCN(CCC#N)CC2)c(F)c1	none
CCc1ccccc1N(CC(=O)Nc1cccc(N(C)S(C)(=O)=O)c1)S(C)(=O)=O	none
O=C(Nc1nc(-c2ccc(Cl)s2)cs1)c1cccs1	CYP2C9 inhib 85.4, CYP2C19 inhib 53.6
Cc1ccc(OCCN2CCN(C(=O)CCC(=O)Nc3nnc(C(C)C)s3)CC2)cc1	PostGolgi ctrl 39.9
CCN(CC)S(=O)(=O)c1csc(C(=O)Nc2ccccn2)c1	CYP2C9 inhib 81, CYP2C19 inhib 67
CC(=O)N1CCc2cc(S(=O)(=O)NCCC(=O)NCCc3ccc(C)cc3)ccc21	CYP2C9 inhib 59
Cc1cc(C)c(O)c(-c2cc(C(=O)Nc3ccc(S(=O)(=O)N4CCOCC4)cc3)[nH]n2)c1	none
CCOc1ccc(Oc2nc(Nc3ccc(C)cc3)nc(N(C)C)n2)nn1	none
CCCC(=O)Nc1ccccc1-c1nnc(SC)[nH]c1=O	none
Cc1cc(C(=O)Nc2ccccc2C#N)n(-c2ccccc2)n1	CYP2C9 inhib 57.0
COc1ccc(C2NC(c3ccc(OC)c(OC)c3OC)C(C)C(=O)C2C)c(OC)c1OC (centres undefined)	none (no result: CYP2C9 activ, CYP2C19 activ, CYP2C9 inhib, CYP2C19 inhib)
O=S1(=O)CCC(SCc2nc3sccn3c2Br)C1 (centres undefined)	none
CS(=O)(=O)Nc1ccc(C(=O)NC2CCCC2)cc1	none
COc1cccc(-c2[nH]nc3c2C(c2ccc(C)o2)C(C#N)=C(N)O3)c1 (centres undefined)	none
CCOC(=O)C1=C(C)N(C)C(=O)NC1c1c(C)nn(-c2ccc(C)cc2)c1Cl (centres undefined)	CYP2C9 inhib 74, CYP2C19 inhib 83
Cc1ccc(NCc2nc3ccccc3n2C)cc1	CYP2C19 inhib 96, PostGolgi ctrl 34
CC(=O)NS(=O)(=O)c1ccc(NC(=S)NC(=O)C(C)C)cc1	PostGolgi ctrl 36
CS(=O)(=O)N(CC(=O)NCc1cccnc1)Cc1ccc(Cl)cc1	CYP2C9 inhib 53.7, CYP2C19 inhib 97.0
CC(O)C(NS(=O)(=O)c1ccc(Cl)cc1)C(=O)OCc1nnc(-c2ccccc2)o1 (centres undefined)	none
COc1cccc(Cn2c(N)c(C#N)c3nc4ccccc4nc32)c1OC	none
Cc1c(Cl)cccc1N1CC(C(=O)Nc2nccs2)CC1=O (centres undefined)	none
Cc1nn(-c2ccccc2)c2sc(C(=O)NC3CCCCC3)cc12	CYP2C9 inhib 70
O=C1C2CC=CCC2C(=O)N1c1ccc(Cc2ccncc2)cc1 (centres undefined)	CYP2C9 inhib 85, CYP2C19 inhib 68
